Source: PubChem BioAssay (NCATS)
Results filed as inconclusive are left out. The source made the active and inactive calls. Calls follow the shape of the dose curve; as a rule, active = well fitted curve in the direction sought with a large enough effect; inconclusive = small, poorly fitted or top-dose-only effect, or another doubt; inactive = no such curve, though single readings can be large; an effect the other way counts as inactive or inconclusive.

Tests used:
[1] = biological target: Rap guanine nucleotide exchange factor 3 (Homo sapiens) (UniProt O95398); assay: Confirmatory qHTS for agonist of cAMP-regulated guanine nucleotide exchange factor 3 (EPAC1) (AID 1645881);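 also: EPAC1 catalysed release of BODIPY-GDP from Rap1B seen as fluorescence loss; 100% = effect of cAMP agonist control; nearly all actives have a fitted effect of over 75% in size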
Sequence of Rap guanine nucleotide exchange factor 3 (Homo sapiens) (O95398 whole entry, looked up): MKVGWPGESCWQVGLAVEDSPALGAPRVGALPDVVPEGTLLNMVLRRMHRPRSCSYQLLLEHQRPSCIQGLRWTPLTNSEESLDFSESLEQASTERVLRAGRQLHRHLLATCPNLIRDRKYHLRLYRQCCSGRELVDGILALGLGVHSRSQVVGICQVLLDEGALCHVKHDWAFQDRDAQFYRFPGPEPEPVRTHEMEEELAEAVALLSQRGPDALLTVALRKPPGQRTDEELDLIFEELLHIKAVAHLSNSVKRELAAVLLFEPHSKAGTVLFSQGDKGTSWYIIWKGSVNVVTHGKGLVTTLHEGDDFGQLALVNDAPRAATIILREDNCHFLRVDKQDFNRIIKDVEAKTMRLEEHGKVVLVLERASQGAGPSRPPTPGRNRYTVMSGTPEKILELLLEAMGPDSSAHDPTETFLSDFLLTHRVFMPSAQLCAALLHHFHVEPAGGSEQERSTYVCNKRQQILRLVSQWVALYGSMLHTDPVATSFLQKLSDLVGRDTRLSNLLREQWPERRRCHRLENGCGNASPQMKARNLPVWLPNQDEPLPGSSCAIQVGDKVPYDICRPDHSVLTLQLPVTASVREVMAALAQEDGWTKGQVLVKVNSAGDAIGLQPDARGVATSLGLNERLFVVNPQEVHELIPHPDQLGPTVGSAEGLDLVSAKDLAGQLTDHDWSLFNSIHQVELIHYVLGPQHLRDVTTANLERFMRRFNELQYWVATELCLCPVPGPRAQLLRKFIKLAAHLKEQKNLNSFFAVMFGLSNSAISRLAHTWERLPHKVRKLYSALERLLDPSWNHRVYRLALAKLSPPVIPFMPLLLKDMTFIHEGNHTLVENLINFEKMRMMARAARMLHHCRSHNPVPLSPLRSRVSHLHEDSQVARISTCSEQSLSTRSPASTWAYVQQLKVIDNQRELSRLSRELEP

[2] = biological target: Rap guanine nucleotide exchange factor 4 (Homo sapiens) (UniProt Q8WZA2); assay: Confirmatory qHTS for agonist of cAMP-regulated guanine nucleotide exchange factor 4 (EPAC2) (AID 1645884);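 also: nucleotide exchange releases bodipy-GDP from Rap1 and this lowers its fluorescence; % is scaled to controls: 0 for no effect and ±100 for the full control effect; nearly all actives have a fitted effect of over 65% in size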
Sequence of Rap guanine nucleotide exchange factor 4 (Homo sapiens) (Q8WZA2 whole entry, looked up): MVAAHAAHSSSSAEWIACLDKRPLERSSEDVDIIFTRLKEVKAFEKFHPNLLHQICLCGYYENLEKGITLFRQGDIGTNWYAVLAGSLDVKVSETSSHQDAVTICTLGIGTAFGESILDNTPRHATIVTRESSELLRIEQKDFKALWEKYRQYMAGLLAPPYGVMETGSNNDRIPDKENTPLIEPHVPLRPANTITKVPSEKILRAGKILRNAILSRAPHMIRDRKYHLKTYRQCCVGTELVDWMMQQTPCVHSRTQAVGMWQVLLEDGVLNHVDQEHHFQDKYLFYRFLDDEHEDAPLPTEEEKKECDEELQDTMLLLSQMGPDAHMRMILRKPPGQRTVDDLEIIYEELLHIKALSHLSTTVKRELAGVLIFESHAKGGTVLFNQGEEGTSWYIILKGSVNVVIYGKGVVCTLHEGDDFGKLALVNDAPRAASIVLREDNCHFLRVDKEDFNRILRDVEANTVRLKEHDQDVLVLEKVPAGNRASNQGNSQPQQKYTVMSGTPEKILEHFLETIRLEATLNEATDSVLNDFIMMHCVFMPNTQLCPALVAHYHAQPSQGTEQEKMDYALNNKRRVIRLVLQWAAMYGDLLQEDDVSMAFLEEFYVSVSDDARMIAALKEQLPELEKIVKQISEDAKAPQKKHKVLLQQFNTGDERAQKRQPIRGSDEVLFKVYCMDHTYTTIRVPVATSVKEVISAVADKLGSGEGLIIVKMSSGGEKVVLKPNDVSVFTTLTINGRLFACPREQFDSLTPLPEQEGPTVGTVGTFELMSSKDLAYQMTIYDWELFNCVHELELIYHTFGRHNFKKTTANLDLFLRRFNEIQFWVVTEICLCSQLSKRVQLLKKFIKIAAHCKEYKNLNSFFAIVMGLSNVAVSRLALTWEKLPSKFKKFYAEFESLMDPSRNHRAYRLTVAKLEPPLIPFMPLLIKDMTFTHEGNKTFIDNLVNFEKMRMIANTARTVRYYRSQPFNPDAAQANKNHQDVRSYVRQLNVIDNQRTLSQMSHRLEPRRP

[3] = biological target: Rap guanine nucleotide exchange factor 3 (Homo sapiens) (UniProt O95398); assay: Counterscreen qHTS for antagonist of cAMP-regulated guanine nucleotide exchange factor 3 (EPAC1) (AID 1645888);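 also: fluorescence loss as bound BODIPY-GDP is released from Rap1B; % of control where 0% means no effect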
Procedure, shortened: (§1)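 Rap1B-BODIPY-GDP 250 nM + GDP 50 uM; cpds 7-pt, final 9.74 nM–152 uM (activator mode) or from 7.32 nM upwards (inhibitor mode); RT; FI 480/540 nm at 5 and 30 min, then ± cAMP, reread.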

[4] = biological target: Rap guanine nucleotide exchange factor 3 (Homo sapiens) (UniProt O95398); assay: Counterscreen qHTS for agonist of cAMP-regulated guanine nucleotide exchange factor 3 (EPAC1) (AID 1645889); also: % of control where 0% means no effect; nearly all actives have a fitted effect of over 40% in size
Procedure, shortened: as §1

Cc1cc2c(C)nc(N/N=C/c3ccc(F)cc3)nc2o1
inactive: Potency [1] | Potency [2] | Potency [3]

Nc1ccc(S(=O)(=O)Nc2nccs2)cc1N=Nc1ccccc1[N+](=O)[O-]
inactive: Potency [1] | activation [2] 0% [at 17.1 µM, percent relative to cAMP agonist control] | activity change, negative = inhibition [3] -16% [at 30.8 µM]

CN(C)c1ccc(-c2[nH][nH]c(=O)c2NC(=O)c2ccc3ccccc3n2)cc1
inactive: Potency [1] | Potency [2] | Potency [3]

O=C1NC[C@H](Cc2ccc(O)cc2)N(C[C@@H]2CCCN2C[C@H](Cc2ccc(O)cc2)N2C[C@H](Cc3ccccc3)N(CC3CCCCCC3)C(=O)C2=O)C1=O
inactive: Potency [1] | Potency [2] | Potency [3]

O=C(CSc1nc2nn(-c3ccccc3)c(=O)c-2c2n1CCCCC2)c1ccc(O)c(O)c1
inactive: Potency [1] | Potency [2] | Potency [3]

COCCCNC(=O)c1ccc2c3c(onc13)-c1ccccc1C2=O
inactive: Potency [1] | Potency [2] | Potency [3]

CCC(C)(C)c1ccc(Oc2ccc(N)cc2)cc1
inactive: Potency [1] | Potency [2] | Potency [3] | Potency [4]

CC(C)=CCc1c(O)cc(O)c2c1OC(c1ccc(O)cc1)CC2=O (stereo not given)
inactive: Potency [1] | Potency [2] | Potency [3]

C=Cc1ccc(CC2(C)C(=O)Nc3ccc(Cl)cc32)cc1 (stereo not given)
inactive: Potency [1] | activation [2] 9.02% [at 17.1 µM, percent relative to cAMP agonist control] | activity change, negative = inhibition [3] -14.8% [at 30.8 µM]

COCCNc1nc(Oc2cccc(F)c2)c2sccc2n1
inactive: Potency [1] | Potency [2] | Potency [3]

CC(C)C[C@H]1COCCS(=O)(=O)N1Cc1ccc(Cl)c(Cl)c1
inactive: Potency [1] | activation [2] 1.63% [at 17.1 µM, percent relative to cAMP agonist control] | activity change, negative = inhibition [3] -4.43% [at 30.8 µM]

Nc1ccc(C(=O)N2CCN(S(=O)(=O)c3ccc(Cl)s3)CC2)cc1[N+](=O)[O-]
inactive: Potency [1] | Potency [2] | Potency [3]

Cc1cc(NC(=O)CS(=O)(=O)c2cn(Cc3cccc(Br)c3)c3ccccc23)no1
inactive: Potency [1] | Potency [2] | Potency [3]

CCCCC(=O)N(C)c1c(CC)nc2c(OCc3ccc(C(F)(F)F)cc3)cccn12
inactive: Potency [1] | activation [2] 3.08% [at 17.1 µM, percent relative to cAMP agonist control] | activity change, negative = inhibition [3] -15.6% [at 30.8 µM]

O=S(=O)(Nc1ccccc1-c1ccccc1)c1ccccc1
inactive: Potency [1] | Potency [2] | Potency [3]

CCOC1=C2[C@@H](CN(S(=O)(=O)c3ccc(C)cc3)[C@H]2c2ccccc2Cl)[C@H]2C(=O)NC(=O)[C@H]2C1
inactive: Potency [1] | Potency [2] | Potency [3]

C=CC[C@@H](Cc1ccc(F)cc1)C(=O)OC[C@@H]1CCCN1C(=O)[C@@H](CC=C)CC(=O)N(CCO)Cc1ccccc1
inactive: Potency [1] | Potency [2] | Potency [3] | Potency [4]

CC1(c2ccccc2)CC(C)(C)N2C(=O)C(=O)c3cccc1c32 (stereo not given)
inactive: Potency [1] | activation [2] -2.11% [at 17.1 µM, percent relative to cAMP agonist control] | activity change, negative = inhibition [3] -4.27% [at 30.8 µM] | activation [4] 21.7% [at 30.8 µM]

O=C(NC1(O)C(=O)c2ccccc2C1=O)c1c(Cl)cccc1Cl
inactive: Potency [1] | Potency [2] | Potency [3]

O=C(CSc1n[nH]c(=O)[nH]c1=O)Nc1ccc2c(c1)C(=O)c1ccccc1C2=O
inactive: Potency [1] | Potency [2] | Potency [3] | Potency [4]

CCOc1cc(/C=N/O)cc(Br)c1OCc1ccc(Cl)cc1
inactive: Potency [1] | Potency [2] | Potency [3] | Potency [4]

O=C1c2ccccc2C(c2nnnn2Cc2ccccc2)N1CCc1c[nH]c2ccccc12 (stereo not given)
inactive: Potency [1] | Potency [2] | Potency [3] | Potency [4]

CC(c1ccon1)N(C)Cc1cn(C)nc1-c1cccc(Cl)c1 (stereo not given)
inactive: Potency [1] | Potency [2] | Potency [3] | Potency [4]

O=C(O)Cc1ccc(N=Nc2c(O)c(C(=O)O)cc3ccccc23)cc1
inactive: Potency [1] | Potency [2] | Potency [3] | Potency [4]

CCOC(=O)c1c(NC(=O)c2ccc(S(=O)(=O)N(C)CC3CCCO3)cc2)sc2c1CCN(C)C2 (stereo not given)
inactive: Potency [1] | Potency [2] | Potency [3] | Potency [4]

Cc1ccccc1-c1ccc(CN2C(C(C)C)C(=O)N(Cc3cn(CCC4OCCO4)nn3)CCS2(=O)=O)cc1 (stereo not given)
inactive: Potency [1] | Potency [2] | Potency [3] | Potency [4]

O=c1oc2ccccc2n1Cc1ccccc1Cl
inactive: Potency [1] | Potency [2] | Potency [3] | Potency [4]

COc1cccc(C(=O)Oc2ccc(/C=N/Nc3ccc(C(=O)O)cc3)cc2OC)c1
inactive: Potency [1] | Potency [2] | Potency [3] | Potency [4]

CCc1c(C2(O)CCCCC2)[nH]c2c(C(=O)OC)cc(Cl)cc12
inactive: Potency [1] | Potency [2] | Potency [3] | Potency [4]

O=C(Nc1nc2ccccc2c(=O)s1)c1ccc(F)cc1Cl
inactive: Potency [1] | Potency [2] | Potency [3] | Potency [4]

COc1ccccc1N(C)S(=O)(=O)c1ccc(C(=O)NC2CCCCC2)cc1
inactive: Potency [1] | Potency [2] | Potency [3] | Potency [4]

Cc1ccc(C2CC(c3cccs3)=NN2C(=O)c2ccco2)o1 (stereo not given)
inactive: Potency [1] | activation [2] 1.82% [at 17.1 µM, percent relative to cAMP agonist control] | activity change, negative = inhibition [3] -15.2% [at 30.8 µM] | activation [4] 16.2% [at 30.8 µM]

O=C(N/N=C/c1ccoc1)c1cc(O)cc(O)c1
inactive: Potency [1] | Potency [2] | Potency [3] | Potency [4]

CCOC(=O)[C@H]1[C@H]2COc3ccc(C)cc3[C@@H]2N2C(=O)c3cc(F)c(F)cc3NC(=O)[C@@]12C
inactive: Potency [1] | Potency [2] | Potency [3] | Potency [4]

O=C(O)c1ccc(COc2ccccc2/C=C2\NC(=O)N(Cc3ccc(F)cc3)C2=O)cc1
inactive: Potency [1] | Potency [2] | Potency [3] | Potency [4]

COC1OC(c2ccccc2)=C(c2cnc(N)nc2)c2ccc(F)cc21 (stereo not given)
inactive: Potency [1] | activation [2] 3.06% [at 17.1 µM, percent relative to cAMP agonist control] | activity change, negative = inhibition [3] -3.58% [at 30.8 µM] | activation [4] 11.3% [at 30.8 µM]

COc1cc(/C=C2\SC(=S)N(NC(=O)c3ccc(O)c(OC)c3)C2=O)ccc1O
inactive: Potency [1] | Potency [2] | Potency [3] | Potency [4]

COC(=O)c1sc(-c2ccc(C(C)(C)C)cc2)cc1NC(=O)CSCC(=O)O
inactive: Potency [1] | Potency [2] | Potency [3] | Potency [4]

CCOC(=O)C1=C(N)Oc2ccc3ccccc3c2C1c1ccc(O)cc1 (stereo not given)
inactive: Potency [1] | Potency [2] | Potency [3] | Potency [4]

O=[N+]([O-])c1ccc(C=NNc2ccc(S(=O)(=O)O)cc2)cc1
inactive: Potency [1] | activation [2] -6.29% [at 17.1 µM, percent relative to cAMP agonist control] | activity change, negative = inhibition [3] -18.7% [at 30.8 µM] | activation [4] 6.23% [at 30.8 µM]

Cc1cc2c(N)cccc2nn1
inactive: Potency [1] | Potency [2] | Potency [3] | Potency [4]

CCOC(=O)[C@H](C)N1[C@H](C)[C@H](c2ccccc2)Oc2ccc(Cl)cc2S1(=O)=O
inactive: Potency [1] | activation [2] 3.08% [at 17.1 µM, percent relative to cAMP agonist control] | activity change, negative = inhibition [3] 6.25% [at 30.8 µM] | activation [4] 25.5% [at 30.8 µM]

O=S(=O)(Nc1nccs1)c1ccc(Nc2nnc(-c3ccccc3)c3ccccc23)cc1
inactive: Potency [1] | activation [2] 2.79% [at 17.1 µM, percent relative to cAMP agonist control] | activity change, negative = inhibition [3] 3.85% [at 30.8 µM] | activation [4] 17.5% [at 30.8 µM]

CC(C)OP(=O)(OC(C)C)C1(NS(=O)(=O)c2ccc(Cl)cc2)C=C(Cl)C(=O)C(Cl)=C1
inactive: Potency [1] | activation [2] -0.932% [at 17.1 µM, percent relative to cAMP agonist control] | activity change, negative = inhibition [3] -5.74% [at 30.8 µM] | activation [4] 22.3% [at 30.8 µM]

O=C(COC(=O)c1c2c(nc3ccccc13)/C(=C\c1ccco1)CC2)NC1CCCC1
inactive: Potency [1] | Potency [2] | Potency [3] | Potency [4]

O=C(Cc1ccc(Br)c2ccccc12)N/N=C/c1ccccn1
inactive: Potency [1] | Potency [2] | Potency [3] | Potency [4]

Oc1ccc(-c2cn3c(n2)SCC3)cc1O
inactive: Potency [1] | Potency [2] | Potency [3] | Potency [4]

CCCCN(CCCC)Cc1cc(=O)oc2cc(OC)ccc12
inactive: Potency [1] | Potency [2] | Potency [3] | Potency [4]

COc1ccc(/C=C/C(=O)c2ccccc2)c(OC)c1
inactive: Potency [1] | activation [2] 0.603% [at 17.1 µM, percent relative to cAMP agonist control] | activity change, negative = inhibition [3] -16.1% [at 30.8 µM] | activation [4] -1.52% [at 30.8 µM]

COc1cccc(/C=C2/NC(=O)N(CC(=O)Nc3ccc(C)cc3)C2=O)c1OCc1cccc(C(=O)O)c1
inactive: Potency [1] | Potency [2] | Potency [3] | Potency [4]

CN(CC(=O)Nc1ccccc1Cl)C(=O)c1ccc(Cl)c(S(=O)(=O)N2CCCCCC2)c1
inactive: Potency [1] | Potency [2] | Potency [3] | Potency [4]

Cc1cc(C)c2c(CN3CCC(C)CC3)cc(=O)oc2c1
inactive: Potency [1] | activation [2] -1.95% [at 17.1 µM, percent relative to cAMP agonist control] | activity change, negative = inhibition [3] 10.9% [at 30.8 µM] | activation [4] 22% [at 30.8 µM]

CN(C)c1cc(Cl)c2nonc2c1N
inactive: Potency [1] | Potency [2] | Potency [3] | Potency [4]

CCc1nc2c(OCc3ccc(C(=O)OC)cc3)cccn2c1N(C)C(=O)c1ccc(OC)cc1
inactive: Potency [1] | activation [2] -6.93% [at 17.1 µM, percent relative to cAMP agonist control] | activity change, negative = inhibition [3] 5.67% [at 30.8 µM] | activation [4] 20% [at 30.8 µM]
